Measured values reported in PubChem BioAssay AID1159580 (chemical genetic matrix, 2015).
Values joined by “and” are separate entries in the source; they are usually repeats but may differ in a detail not shown here. Equal entries are not always repeated. The whole screen tested about 5,500 compounds, of which about 2,000 (36%) were called active. Not shown: some 18% with an inconclusive outcome. No stated cut-off is given here; in the data, active means normalized growth mostly below about 0.91 (no sharp cut-off); inconclusive means no clear call, values can overlap the other calls; inactive means mostly above about 0.92. Some of the results follow.

Experiment: chemical genetic growth profiling, strain panel (AID 1159580);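 further: tested at 20 µM; growth read once vehicle control cultures reached saturation at 30 °C; 1 = growth at the plate median or of vehicle wells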
Details: S. cerevisiae deletion strains, growth OD

Measured: normalized growth

CC(N)(Cc1ccc(O)cc1)C(=O)O (stereo not drawn)
inactive: locus YAL013W, strain DEP1, stronger effect = lower value 1.03 | locus YAL040C, strain CLN3, stronger effect = lower value 0.969 and 1.01 | locus YCL061C, strain MRC1 (second series), stronger effect = lower value 0.991 and 1.01 | locus YDR150W, strain NUM1, stronger effect = lower value 1 | locus YDR363W, strain ESC2, stronger effect = lower value 1 and 1.03 | locus YER002W, strain NOP16, stronger effect = lower value 0.984 and 1 | locus YGR078C, strain PAC10, stronger effect = lower value 1.02 | locus YGR229C, strain SMI1, stronger effect = lower value 1.03 | locus YJR075W, strain HOC1, stronger effect = lower value 1.02 | locus YMR263W, strain SAP30, stronger effect = lower value 1.01 | locus YNL128W, strain TEP1, stronger effect = lower value 0.984 | locus YNL153C, strain GIM3, stronger effect = lower value 0.998 and 1.02 | locus YNL175C, strain NOP13, stronger effect = lower value 0.97 and 1.01 | locus YNL197C, strain WHI3, stronger effect = lower value 0.975 and 0.984 | locus YNL224C, strain SQS1, stronger effect = lower value 1.01 and 1 | locus YNL322C, strain KRE1, stronger effect = lower value 1.03 | locus YOR083W, strain WHI5 (second series), stronger effect = lower value 0.974 and 1 | locus YPL055C, strain LGE1, stronger effect = lower value 1.01 and 1.02
